Source: PubChem (The Scripps Research Institute Molecular Screening Center)
ssDAF12 agonist: activates DAF-12 receptor from parasite S. stercoralis; hit rate 1% among 370,000; HEK293 ssDAF-12/GRIP1 lit1-tk-luc reporter, luminescence; % of 3 µM dafachronic acid response; activation, % at 6.8 µM;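 active = activation above the mean over all tested compounds plus 3 SD, cut at about 0.9% in these data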;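 note: 0% = DMSO-only wells and 100% = 3 µM delta7-dafachronic acid wells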
hcDAF12 agonist: H. contortus DAF-12 activation, primary screen | AID 652067 | hit rate 1.4% among 370,000 | HEK293 hcDAF-12 lit1-tk-luc reporter, luminescence; 0% DMSO, 100% Δ7-dafachronic acid | activation, % at 6.8 µM;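 active = activation above the mean of all tested compounds plus 3 SD, cut at about 5.5% in these data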;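 note: 100% = response to 3 µM Δ7-dafachronic acid high control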
DAX1 inh-1: NR0B1 (DAX1) inhibition | HEK293 Gal4-DAX1 luciferase reporter, luminescence | inhibition, % at 6.75 µM | hit rate 0.99% among 340,000;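 active = inhibition above the mean over all tested compounds plus 3 SD, cut at about 4.2% in these data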;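 note: 0% = DAX1-transfected cells with DMSO and 100% = empty-vector control cells with DMSO; inhibition shows as a rise in luminescence from relieved DAX1 repression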
Target sequence (P51843 207-470 limits assumed): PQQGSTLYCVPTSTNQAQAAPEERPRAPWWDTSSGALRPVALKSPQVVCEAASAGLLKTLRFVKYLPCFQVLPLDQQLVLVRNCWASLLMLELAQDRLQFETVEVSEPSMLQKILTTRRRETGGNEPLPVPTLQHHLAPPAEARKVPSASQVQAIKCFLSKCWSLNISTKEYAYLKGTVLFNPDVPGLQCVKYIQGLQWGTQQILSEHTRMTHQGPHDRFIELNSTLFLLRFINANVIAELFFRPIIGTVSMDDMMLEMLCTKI
DAX1 inh-2: inhibitors of DAX1 repression of SF-1 activated StAR promoter; HEK293T StAR-luciferase reporter, SF-1/DAX-1 repression relief; inhibition, % at 6.8 µM; hit rate 1.1% among 370,000; AID 652010;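 active = inhibition above the mean over all tested compounds plus 3 SD, cut at about 3.6% in these data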;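 note: 0% = DAX-1 cells with DMSO and 100% = cells lacking DAX-1 with DMSO; higher inhibition means more luminescence from relief of DAX-1 repression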
hgDAF12 agonist: activates the H. glycines DAF-12 receptor ligand-binding domain. HEK293 GAL4-hgDAF12 UAS-luciferase reporter, agonist luminescence; normalized to butyrate control. activation, % at 6.8 µM. hit rate 1.8% among 370,000. AID 687014;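 active = activation above a cutoff set at the mean of all screened compounds plus 3 SD, cut at about 10% in these data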;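 note: 0% = DMSO wells and 100% = sodium butyrate wells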
Active calls of the source: *. A selection: hits, their analogues and other compounds. The true share with any hit is near 4.1%.

For O=S(=O)(N[C@@H]1CCCC[C@H]1N1CCOCC1)c1ccc(Cl)cc1 the results were ssDAF12 agonist -1.3, hcDAF12 agonist -0.4 and hgDAF12 agonist 2.0.
`CCn1cc(C(=O)N2CCN(Cc3ccc(C)cc3)CC2)c(=O)c2ccc(C)nc21` gave ssDAF12 agonist -1.1, hcDAF12 agonist -0.7, DAX1 inh-2 -0.3 and hgDAF12 agonist -0.4.
`O=C(NC(Cc1c[nH]c2ccccc12)C(=O)OCC(=O)c1cccc2ccccc12)c1cccs1` (centres undefined) gave ssDAF12 agonist -1.1, hcDAF12 agonist 6.1*, DAX1 inh-1 0.5, DAX1 inh-2 -0.1 and hgDAF12 agonist 3.1.
`Cc1ccccc1-n1nc2c(c1NC(=O)c1ccc(S(=O)(=O)N(C)C)cc1)CSC2` gave ssDAF12 agonist -0.6, hcDAF12 agonist 5.9*, DAX1 inh-1 0.2, DAX1 inh-2 0.6 and hgDAF12 agonist -1.6.
For O=C(Cn1c(=O)n(Cc2ccco2)c(=O)c2ccccc21)Nc1cccc(Cl)c1 the results were ssDAF12 agonist -1.1, hcDAF12 agonist 1.5, DAX1 inh-1 1.5, DAX1 inh-2 0.0 and hgDAF12 agonist 11.2*.
O=C(COC(=O)c1ccco1)Nc1nc2ccc([N+](=O)[O-])cc2s1 was read as ssDAF12 agonist -0.8, hcDAF12 agonist -0.1, DAX1 inh-1 -0.5, DAX1 inh-2 0.5 and hgDAF12 agonist -0.8.
CC1=C(/C=C/C(C)=C/C=C/C(C)=C/C(=O)Nc2ccc(O)cc2)C(C)(C)CCC1 was read as ssDAF12 agonist -0.9, hcDAF12 agonist 0.5, DAX1 inh-1 0.7, DAX1 inh-2 0.9 and hgDAF12 agonist 7.2.
Cc1ccc(SCc2cc(=O)[nH]c(Nc3nc(C)c4ccccc4n3)n2)cc1 was read as ssDAF12 agonist 0.0, hcDAF12 agonist 6.1*, DAX1 inh-1 0.4, DAX1 inh-2 -0.1 and hgDAF12 agonist -1.1.
Screening COc1ccc(S(=O)(=O)N2CCCC2CNC(=O)C(=O)Nc2ccc(C)cc2)cc1 (centres undefined) returned ssDAF12 agonist -1.4, hcDAF12 agonist -3.1, DAX1 inh-1 0.0, DAX1 inh-2 -1.5 and hgDAF12 agonist -0.2.
Screening COC(=O)[C@]12C[C@H](CC(=O)N3CCC(c4ccccc4)CC3)C(=O)N(CCc3ccc(OC)c(OC)c3)C1=C[C@H](COCc1ccccc1)O[C@@H]2C returned ssDAF12 agonist -0.8, hcDAF12 agonist -2.4, DAX1 inh-2 -0.8 and hgDAF12 agonist 1.8.
Screening COc1ccc(S[C@]2(C(=O)N3CCOCC3)CC(=O)N(c3ccc(OC)cc3)[C@@H]2c2ccc(OC)cc2)cc1 returned ssDAF12 agonist -1.1, hcDAF12 agonist -1.0, DAX1 inh-2 -1.1 and hgDAF12 agonist 1.7.
`Cc1cc(C)cc(NC(=O)COC(=O)c2n[nH]c3ccccc23)c1` gave ssDAF12 agonist -0.9, hcDAF12 agonist 1.4, DAX1 inh-1 0.9, DAX1 inh-2 0.3 and hgDAF12 agonist 12.0*.
`Cc1ccc(Nc2nc(CSc3nnc(-c4ccc(F)cc4)n3C)cs2)cc1` gave ssDAF12 agonist -0.8, hcDAF12 agonist 3.7, DAX1 inh-1 -0.4, DAX1 inh-2 1.5 and hgDAF12 agonist 10.9*.
For Cc1ccc(/C(N)=N/OC(=O)CCc2ccccc2)cc1 the results were ssDAF12 agonist -0.5, hcDAF12 agonist 6.2*, DAX1 inh-1 1.9, DAX1 inh-2 1.0 and hgDAF12 agonist 4.3.
COc1ccc(NC(=O)C(c2ccnc3ccccc23)n2c(=O)c(-c3ccccc3)nc3ccccc32)cc1 (centres undefined) was read as ssDAF12 agonist -0.4, hcDAF12 agonist 5.6*, DAX1 inh-2 -0.6 and hgDAF12 agonist -1.4.
Screening CN(C(=O)[C@@H](Cc1ccccc1)NC(=O)[C@H]1O[C@@H](n2cnc3c(=O)[nH]c(N)nc32)[C@H](O)[C@@H]1O)C1CCCCC1 returned ssDAF12 agonist -0.6, hcDAF12 agonist -0.5, DAX1 inh-2 0.3 and hgDAF12 agonist -0.5.
For Cc1ccc(/C=N/NC(=O)c2ccco2)cc1 the results were ssDAF12 agonist -0.8, hcDAF12 agonist 3.3, DAX1 inh-2 2.4 and hgDAF12 agonist 11.9*.
`CC1(C)CC(=O)C2=C(C1)NC1=C(C(=O)c3ccccc31)C2c1ccc(Cl)cc1` (centres undefined) gave ssDAF12 agonist 0.0, hcDAF12 agonist 6.4*, DAX1 inh-1 -1.1, DAX1 inh-2 0.0 and hgDAF12 agonist -1.0.
Screening O=C(COC(=O)Cn1cnc2ccccc2c1=O)Nc1ccc(Cl)cc1 returned ssDAF12 agonist -0.5, hcDAF12 agonist 0.9, DAX1 inh-1 -1.3, DAX1 inh-2 -0.6 and hgDAF12 agonist -0.5.
For Cc1ccc2oc(-c3ccc(NC(=O)CC(C)C)cc3)nc2c1 the results were ssDAF12 agonist -0.4, hcDAF12 agonist 2.4, DAX1 inh-1 2.0, DAX1 inh-2 2.5 and hgDAF12 agonist 10.8*.
